We go through 26 compounds from PubChem BioAssay AID1209 (Sanford-Burnham Center for Chemical Genomics, 2008).

The whole screen tested about 190,000 compounds, of which about 810 (0.43%) were called active. Cut-off read from the data, not from the text of the source: active = inhibition above about 50%; inactive = the rest. The sample as a whole holds a higher share of actives than the screen did.

Chain of Mannose-6-phosphate isomerase (Homo sapiens) (P34949 whole entry, looked up): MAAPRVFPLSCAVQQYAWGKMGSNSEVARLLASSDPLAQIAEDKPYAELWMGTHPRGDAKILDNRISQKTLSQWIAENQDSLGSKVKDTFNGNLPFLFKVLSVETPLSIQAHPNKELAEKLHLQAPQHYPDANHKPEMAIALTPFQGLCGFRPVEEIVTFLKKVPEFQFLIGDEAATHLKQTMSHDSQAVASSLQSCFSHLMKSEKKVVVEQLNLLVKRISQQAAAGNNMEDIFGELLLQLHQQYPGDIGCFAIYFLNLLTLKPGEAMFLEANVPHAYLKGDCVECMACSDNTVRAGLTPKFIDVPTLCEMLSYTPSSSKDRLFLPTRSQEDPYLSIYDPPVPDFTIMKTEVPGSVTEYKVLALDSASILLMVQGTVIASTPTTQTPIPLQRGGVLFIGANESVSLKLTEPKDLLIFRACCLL

This assay concerns the target Mannose-6-phosphate isomerase (Homo sapiens) (UniProt P34949). As to the kind of experiment: MPI enzyme activity inhibition – biochemical, fluorescence intensity, coupled assay, primary screen (AID 1209).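 Note: plate controls were DMSO vehicle for no effect and wells lacking substrate for full effect.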 The following applies: purified PMI enzyme, at 20 µM, active compounds read high.
In the case of `COc1ccccc1C1C(C(C)=O)=C(O)C(=O)N1CCc1ccccc1` (stereo unspecified), the inhibition is 4.1% (inactive).
Next, `COc1ccc(Nc2nc3[nH]c(=O)cc(O)c3s2)cc1`: 50.2% (active).
For `COc1ccc(NC(C)=O)cc1NC(C)C(=O)Nc1ccc(F)c(F)c1F` (stereo unspecified), the inhibition is 13.6% (inactive).
Next, `CCOC(=O)C1(C)C=C(Nc2ccc(OCC)cc2)C(=O)N1c1ccccc1` (stereo unspecified): 11.1% (inactive); `Cc1ccc2c(nc3s/c(=C/c4cccs4)c(=O)n32)c1C`: -7.9% (inactive).
Next, `Cc1cc(NC(=O)c2cc(-c3ccccc3)on2)n(-c2ccccc2)n1`: 0.3% (inactive); `O=c1cc(-c2ccccc2)[nH]c2ccccc12`: -3.1% (inactive).
Consider `O=c1[nH]c2ccc(Cl)cc2c(-c2ccccc2)c1SC(=S)N1CCCCC1`, for which the inhibition was 0.2% (inactive).
Next, `Cc1ccccc1NC(=S)Nc1cccc2cnccc12`: 60.5% (active).
With `CC/C(C)=N\N=C\c1c(O)n(CC)c2cc(C3=NNC(=O)CC3)ccc12` the figure was -47.5% (inactive).
With `Cc1ccc(C)c(NC(=O)CSc2ccc(-c3ccco3)nn2)c1` the figure was 8.2% (inactive); with `CCN1C(=O)c2cccc3c(S(=O)(=O)Nc4ccccc4)ccc1c23`, -1% (inactive); with `CCNc1ccc(C(=O)OCC(=O)NCCN2C(=O)CSC2=O)cc1[N+](=O)[O-]`, -6.6% (inactive).
`NC(=O)c1c(-c2cccs2)csc1N`: the inhibition is 34.2% (inactive).
As for `O=[N+]([O-])c1cc(/C=N/NC(=S)Nc2ccccc2Cl)ccc1Cl`, the inhibition is -6.9% (inactive).
`Cc1ccccc1C(=O)NCCc1nnc(SCC(=O)Nc2nc(-c3ccccc3)cs2)n1C`: the inhibition is -0.8% (inactive).
Next, `O=c1oc2ccccc2c(O)c1C=NCc1ccccn1`: 5.9% (inactive).
Regarding `O=C(O)/C=C/C(=O)Nc1ccccc1C(=O)OCC(=O)c1ccc2c(c1)OCCO2`, the inhibition was 108% (active).
`COc1cc(/C=N/Nc2nc(N3CCCC3)nc(N3CCCC3)n2)ccc1O`: the inhibition is 7.9% (inactive).
Next, `COc1cc2c(cc1/C=C/C(=O)O)OC(C)C2` (stereo unspecified): 9.4% (inactive); `Cc1nc2sc(C(c3cccc(F)c3)N3CC(C)OC(C)C3)c(O)n2n1` (stereo unspecified): -12.7% (inactive); `Cc1cccnc1Nc1nc(-c2ccc(O)c(O)c2)cs1`: 52.3% (active).
With `O=C(NCc1ccncc1)c1cncc(Br)c1` the figure was 2% (inactive); with `CCOC(=O)c1cc(-c2ccccc2)sc1NC(=O)c1ccc(OC)c(OC)c1`, 42.1% (inactive).
Next, `COc1cc(-c2nnc(SCc3ccccc3Cl)o2)cc(OC)c1OC`: 23.4% (inactive).
For the compound `COc1ccc(NC(=S)Nc2ccc3nsnc3c2)cc1`, the inhibition was 64.2% (active).
